Assay outcomes as filed in PubChem.
A selection: hits, their analogues and other compounds. The true share with any hit is near 7.5%.
FLuc modulator: counter-screen for miR-21 project: firefly luciferase inhibitors or activators. P08659. purified FLuc, Km substrates, luminescence inhibition. Potency, µM (top dose mostly 57.5 µM), for inactives: at the highest dose activity change, negative = inhibition, actives largely listed as inhibitors. 6.9% of 360,000 active;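 also: plate controls were vehicle for no effect and reference inhibitor for full effect; nearly all actives have a fitted effect of over 55% in size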
Target sequence (P08659 whole entry, looked up): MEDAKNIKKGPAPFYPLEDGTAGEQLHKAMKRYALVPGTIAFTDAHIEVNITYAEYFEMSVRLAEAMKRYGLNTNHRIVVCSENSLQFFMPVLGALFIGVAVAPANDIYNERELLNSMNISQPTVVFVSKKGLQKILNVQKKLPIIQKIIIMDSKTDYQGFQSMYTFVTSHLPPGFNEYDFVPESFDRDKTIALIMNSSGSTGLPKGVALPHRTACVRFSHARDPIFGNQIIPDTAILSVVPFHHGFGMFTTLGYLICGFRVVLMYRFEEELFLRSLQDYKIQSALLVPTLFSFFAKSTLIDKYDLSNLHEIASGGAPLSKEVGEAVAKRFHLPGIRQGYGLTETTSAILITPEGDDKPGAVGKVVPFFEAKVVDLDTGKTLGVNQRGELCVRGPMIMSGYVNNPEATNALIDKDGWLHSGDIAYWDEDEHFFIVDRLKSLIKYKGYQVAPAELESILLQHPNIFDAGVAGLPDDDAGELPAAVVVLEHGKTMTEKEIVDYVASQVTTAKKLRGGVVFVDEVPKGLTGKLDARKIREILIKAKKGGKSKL
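Purified P. pyralis luciferase (10nM final) with 10uM D-luciferin and 10uM ATP (Km levels) in 50mM Tris acetate pH 7.5, 10mM Mg acetate, 0.01% Tween-20, 0.05% BSA; qHTS 6-point titration, ~60 µM downward; luminescence read.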
Luc counter: blocks Kinase-Glo luciferase, a counter-screen artifact | Q27757 | Kinase-Glo luciferase, ATP luminescence, 8 min | Potency, µM (highest dose often 38.3 µM), for the others: at the top dose activity change, negative = inhibition, usual class: inhibitors | 0.28% of 200,000 active; also: % is scaled to controls: 0 for no effect and ±100 for the full control effect; nearly all actives have a fitted effect of over 60% in size
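Recombinant Kinase-Glo luciferase, 10 uM ATP (linear range), luciferin; imidazole pH 7.2 / KCl / MgCl2 / Tween / BSA buffer; 8 min RT; luminescence.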
SMN2 splice up: SMN2 splice variant enhancement; AID 1458; HEK293 SMN2-luciferase splicing reporter, luminescence, 30-36 h; Potency, µM (doses to about 46.1 µM), for the others: top-dose activity change, positive = activation, hits mostly activators; 2.8% of 210,000 active; also: % of control where 0% means no effect; nearly all actives have a fitted effect of over 55% in size
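HEK293 cells carry an SMN2 […]–luciferase reporter in which exon 7 inclusion puts luciferase in frame. Cells were plated 10-12 h before compound addition, then incubated 30-36 h at 37C. ONE-Glo luminescence was read; sodium butyrate at 4.5 mM final served as control.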
NPC1 promoter act: NPC1 promoter activation; Huh7 NPC1 promoter luciferase reporter, 24 h; Potency, µM (doses to about 9.22 µM), for the others: at the top dose activation, usual class: activators; 2.4% of 320,000 active; AID 485313; also: % of control where 0% means no effect; nearly all actives have a fitted effect of over 60% in size
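NPC1 promoter–luciferase Huh7 cells; 24 h compound; luminescence.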
ELG1 genotox: induces genotoxicity in HEK293T cells with luciferase-tagged ELG1; 1.3% of 330,000 active; HEK293T ELG1-luciferase reporter, luminescence, 16 h; Potency, µM (top dose mostly 46 µM), for the others: at the top dose activity change, positive = activation, most hits filed as activators; also: % of control where 0% means no effect; nearly all actives have a fitted effect of over 60% in size
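Cells (2,000/well) expressing the ELG1-luciferase fusion are dosed by pin tool and kept 16 hr at 37 °C, 5% CO2. Signal comes from ONE-Glo luciferase reagent after 30 min at room temperature.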
Rab9 prom act: Rab9 promoter activation. Huh7 Rab9 promoter-luciferase reporter, luminescence, 24 h. Potency, µM (titrated, usually from 9.22 µM), for inactives: top-dose activation, negative = inhibition, actives largely listed as activators. 2.8% of 320,000 active; also: % of control where 0% means no effect; nearly all actives have a fitted effect of over 60% in size
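Huh7 cells stably carrying a Rab9 promoter-luciferase reporter, 1500 cells per well in OP-MEM I with 10% FBS, treated with compound 24 hours at 37C. Luciferase activity read by luminescence after 10 minutes with Amplite reagent.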
An asterisk follows results filed as active; ? = inconclusive; . = no result given; [ ] = remark or other dose. Calls follow the shape of the dose curve; as a rule, active = well fitted curve in the direction sought with a large enough effect; inconclusive = small, poorly fitted or top-dose-only effect, or another doubt; inactive = no such curve, though single readings can be large; an effect the other way counts as inactive or inconclusive. Potency is read from the fitted curve at half-maximal effect.

SMILES	FLuc modulator	Luc counter	SMN2 splice up	NPC1 promoter act	ELG1 genotox	Rab9 prom act
COC(=O)c1sccc1NC(=O)Nc1cccc([N+](=O)[O-])c1	6.75µM*	.	.	-1.9%	6.5%	11.8%
CCOc1ccc(OCCC(=O)OCC(=O)Nc2ccc(C)c(S(=O)(=O)N3CCCCC3)c2)cc1	10.7µM*	.	.	-0.7%	0.4%	-1.1%
CCOc1ccc(/C=N/NC(=O)c2[nH]c3ccc(C)cc3c2C)cc1	10.7µM*	.	.	-2.6%	-2.3%	3.9%
COC(=O)c1ccccc1NC(=O)CN1CCC(C(=O)c2ccc3c(c2)OCCO3)CC1	-19.3%	11.1%	-32.0%	-4.3%	-11.0%	-1.6%
Clc1cccc(CSc2ccc(-c3cccnc3)nn2)c1	?	-0.4%	-1.1%	-2.2%	5.4%	-2.1%
CCOc1cccc2cc(C(=O)NCc3ccccc3)c(=N)oc12	16.9µM*	.	.	-1.1%	16.0%	0.7%
O=C(Nc1ccc(Br)cc1)c1cc([N+](=O)[O-])cc([N+](=O)[O-])c1	2.3%	.	.	-1.4%	-15.2%	5.0%
COc1ccc(N2CCN(C(=O)COC(=O)c3ccc(-n4nc(C)cc4C)cc3)CC2)cc1	3.1%	.	.	0.0%	-0.8%	-1.2%
CN(C)S(=O)(=O)c1ccc(C(=O)NCCSc2ccc(Br)cc2)cc1	-0.3%	-1.9%	-27.5%	1.8%	-3.6%	-8.9%
COc1ccc(-c2nsc3c(N4CCCCC4)ncnc23)cc1	0.0849µM*	-29.9%	-73.4%	?	?	?
C/C(=N\OC(=O)c1ccc(Cl)cc1)c1nccs1	0.477µM*	-15.1%	-18.9%	0.7%	1.0%	0.6%
COc1ccc(NC(=O)Nc2cccc(C)n2)cc1	8.49µM*	-4.5%	11.2µM*	?	11.6µM*	?
Fc1cccc(Nc2ncnc3sccc23)c1	-17.7%	.	.	0.2%	0.0%	?
CN(C)c1ccc(/C=C(\C#N)c2nc3ccccc3c(=O)[nH]2)cc1	0.301µM*	.	-2.6%	.	.	.
O=C(N[C@@H](Cc1c[nH]c2ccccc12)C(=O)O)c1ccccc1Cl	-18.4%	.	.	-1.3%	0.9%	-7.1%
Cc1cc(Cl)ccc1OCC(=O)N1CCCCC1	16.9µM*	-4.2%	?	?	20.6µM*	27.6%
CCN1C(=O)/C(=C/C2=Cc3ccccc3OC2C)SC1=S (stereo not drawn)	13.5µM*	.	.	-1.9%	0.3%	7.1%
CCCn1nnnc1NCc1ccc(C(C)C)cc1	7.2%	.	.	1.8%	0.4%	4.3%
Cc1ccc(S(=O)(=O)Oc2ccc(C)cc2/C=N/N=C2\NC(=O)C(C)S2)cc1 (stereo not drawn)	9.53µM*	-0.8%	-7.8%	11.1%	?	?
NC(=O)c1ccc(NC(=O)COC(=O)c2cc3ccccc3cc2O)cc1	.	.	.	.	7.4%	.
N/C(=N\OC(=O)c1ccc(Cl)cc1Cl)c1ccncc1	1.9µM*	.	.	1.58µM*	9.2µM*	1.78µM*
Oc1ccccc1-c1nc(/C=C/c2ccccc2Cl)nn1-c1ccccc1	6.01µM*	.	1.5%	.	.	.
C/C(=N\Nc1nc2ccc(Cl)cc2o1)c1ccccc1	16.9µM*	.	.	25.3%	3.7%	?
CC(NC(=O)c1cc(COc2cccc(C(F)(F)F)c2)on1)c1nccs1 (stereo not drawn)	15.1µM*	.	.	?	?	2.82µM*
CN(C)c1ccc(-c2ccc3c(=O)c4ccccc4n(C)c3c2)cn1	4.78µM*	.	.	2.51µM*	16.4µM*	2.24µM*
SMILES	FLuc modulator	Luc counter	SMN2 splice up	NPC1 promoter act	ELG1 genotox	Rab9 prom act
COc1ccc(Cn2c(SCc3ccc(C(=O)NC4CCCC4)cc3)nc3cccnc32)cc1	-3.0%	.	.	.	.	.
Cn1c(=O)c(C(=O)Nc2ncccc2O)c(O)c2ccccc21	?	-3.6%	24.4%	3.16µM*	?	?
CCOC(=O)c1nnc(-c2ccc(C)cc2)nc1N1CCSCC1	13.5µM*	-4.6%	4.0%	0.8%	9.9%	10.4%
O=C1c2ccccc2C(=O)N1CCc1c[nH]c2ccccc12	6.75µM*	-4.2%	.	?	?	3.55µM*
CCOc1ccc(CNC(=O)CCCn2nc(C)c3sc4ccccc4c3c2=O)cc1	-25.4%	.	.	.	.	.
COc1ccc(NC(=O)CCC(=O)N/N=C/c2cn(C)nc2C)cc1	5.7%	.	.	-3.0%	-3.0%	-0.5%
C[C@@H](CSC(=N)N)C(N)=O	.	-5.9%[7.66 µM]	-16.1%[9.22 µM]	.	.	.
Cc1ccc2scc(N3CCC(C)CC3)c(=O)c2c1	1.2µM*	.	.	.	.	.
Cc1cc(C(=O)C(C)Cl)c(C)n1Cc1ccco1 (stereo not drawn)	-1.4%	1.2%	-10.9%	-1.6%	-2.6%	4.9%
c1cc2c(cc1-n1cnnn1)OCO2	-3.2%	-1.6%	17.4%	1.9%	0.2%	6.9%
CCN(CC)c1ccc(C=Nc2cc(C)ccc2C)c(O)c1	1.69µM*	-7.5%	?	2.4%	6.5%	0.6%
CC1=CC(=C2N=C(c3ccccc3)OC2=O)C=C(C)O1	?	-3.0%	11.9%	?	6.8%	?
O=C(CCS(=O)(=O)c1cccs1)Nc1ccc(C(=O)Nc2cccc(Cl)c2)cc1	-4.6%	.	?	.	.	.
COc1ccc(CNC(=S)Nc2ccccc2F)cc1	-9.3%	.	.	8.2%	-0.7%	8.1%
Oc1cccc2ccc(/C=C/c3cccs3)nc12	2.13µM*	-17.1%	25.5%	?	2.24µM*	2.82µM*
Cc1ccc(Nc2nc(C)cs2)cc1	13.5µM*	-19.4%	8.91µM*	?	20.6µM*	?
CCOC(=O)CN1C(=O)S/C(=C/C=C/c2ccc(N(C)C)cc2)C1=O	4.78µM*	-5.0%	?	?	?	3.55µM*
COc1ccc(OCC(=O)Nc2cccc(OC)c2)cc1	-15.2%[2.3 µM]	-12.7%	.	1.9%	?	-3.6%
CC(C)(C)c1ccc(C(=O)N2CCCN(C(=O)c3ccc(C(C)(C)C)cc3)CC2)cc1	-7.8%	1.1%	-37.6%	-2.4%	-7.0%	-7.7%
Cc1nc2ccc(NC(=O)CS(=O)(=O)c3ccccc3)cc2s1	15.1µM*	.	.	?	?	?
O=C(/C(=C/O)N=Nc1ccccc1Cl)c1ccccc1	21.3µM*	-1.2%	-26.9%	0.7%	-4.4%	-3.5%
O=C(Nc1cccc(NC(=O)c2ncn[nH]2)c1)c1cccc(Cl)c1	?	-3.1%	6.8%	-8.7%	-5.1%	-4.4%
CC(=O)c1c(C)[nH]c(C(=O)Nc2ccc3c(c2)OCCO3)c1C	4.78µM*	-17.0%	5.62µM*	1.78µM*	?	1.26µM*
O=S(=O)(NCc1ccco1)c1ccc(Cl)nc1	4.3%	9.3%	7.2%	-3.1%	0.5%	-0.9%
COc1ccc(N/C=C(\C#N)c2nc3ccccc3n2C)c(OC)c1	2.69µM*	13.8%	-18.0%	21.2%	-7.0%	0.4%
